Results taken from ChEMBL document CHEMBL3988442, “University of Dundee, Small-Polar-MMV Screening Library” (2021).
For some of these results: Measured potencies and affinities stand elsewhere.

Columns and labels:
Set-up in all cases: scale not given: direction of the effect not stated beside the values
[1] = target: Protein translocase subunit SecA (Escherichia coli (strain K12)) (UniProt P10408); experiment: Assay to Identify E. coli SecA ATPase Inhibitors; format: functional; details: 30 µM
[2] = target: T1, Ubiquitin-activating enzyme e1, putative (Leishmania donovani (strain BPK282A1)) (UniProt E9BSI1); experiment: Leishmania donovani Ubiquitin Activating Enzyme (LdE1); format: functional; details: 30 µM
T1 sequence (whole entry): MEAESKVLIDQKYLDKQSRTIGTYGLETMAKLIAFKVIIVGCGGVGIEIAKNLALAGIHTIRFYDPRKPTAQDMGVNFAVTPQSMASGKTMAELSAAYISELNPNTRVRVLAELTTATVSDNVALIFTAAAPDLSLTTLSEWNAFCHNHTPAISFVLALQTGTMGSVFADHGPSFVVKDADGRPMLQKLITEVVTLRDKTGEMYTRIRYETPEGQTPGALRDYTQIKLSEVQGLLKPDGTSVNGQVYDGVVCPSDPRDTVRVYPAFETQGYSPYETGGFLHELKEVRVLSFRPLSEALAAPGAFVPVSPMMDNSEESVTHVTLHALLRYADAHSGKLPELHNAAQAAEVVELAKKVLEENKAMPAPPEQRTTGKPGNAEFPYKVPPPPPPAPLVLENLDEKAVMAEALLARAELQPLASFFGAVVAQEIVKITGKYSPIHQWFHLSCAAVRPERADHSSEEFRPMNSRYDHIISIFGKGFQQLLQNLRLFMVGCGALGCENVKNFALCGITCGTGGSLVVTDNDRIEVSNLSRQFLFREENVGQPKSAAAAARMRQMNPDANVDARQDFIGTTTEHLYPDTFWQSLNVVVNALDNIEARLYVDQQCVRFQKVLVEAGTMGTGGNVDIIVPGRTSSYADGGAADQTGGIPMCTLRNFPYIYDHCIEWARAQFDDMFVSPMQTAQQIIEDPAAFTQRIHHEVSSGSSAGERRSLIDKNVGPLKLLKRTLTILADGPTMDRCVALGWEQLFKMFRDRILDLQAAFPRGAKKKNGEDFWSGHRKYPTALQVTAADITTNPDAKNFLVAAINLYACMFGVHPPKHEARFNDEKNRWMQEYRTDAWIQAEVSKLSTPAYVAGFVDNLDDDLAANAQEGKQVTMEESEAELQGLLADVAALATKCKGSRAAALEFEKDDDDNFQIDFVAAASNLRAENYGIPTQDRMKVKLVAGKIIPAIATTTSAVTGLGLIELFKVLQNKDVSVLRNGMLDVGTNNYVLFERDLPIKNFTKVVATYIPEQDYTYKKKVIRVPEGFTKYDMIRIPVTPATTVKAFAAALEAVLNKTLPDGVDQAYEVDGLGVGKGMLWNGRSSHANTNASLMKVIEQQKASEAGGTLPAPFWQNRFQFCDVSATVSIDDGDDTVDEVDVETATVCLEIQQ

[3] = target: AMP-activated protein kinase, AMPK (Homo sapiens) (UniProt P54646+O43741+P54619+Q9UGJ0+Q9Y478+Q13131+Q9UGI9); experiment: AMP-dependent Kinase enzyme assay. An in vitro enzyme assay that detects ADP turnover that is directly proportional to AMPK activity. This uses naive AMPK that is activated during the assay with MK-8722; format: functional; details: 30 µM
[4] = target: Sialic acid-binding Ig-like lectin 9 (Homo sapiens) (UniProt Q9Y336); experiment: Hs-Siglec9 ALPHAscreen SOP 20170721; details: 10 µM
Sequence of Sialic acid-binding Ig-like lectin 9 (Homo sapiens) (Q9Y336 whole entry): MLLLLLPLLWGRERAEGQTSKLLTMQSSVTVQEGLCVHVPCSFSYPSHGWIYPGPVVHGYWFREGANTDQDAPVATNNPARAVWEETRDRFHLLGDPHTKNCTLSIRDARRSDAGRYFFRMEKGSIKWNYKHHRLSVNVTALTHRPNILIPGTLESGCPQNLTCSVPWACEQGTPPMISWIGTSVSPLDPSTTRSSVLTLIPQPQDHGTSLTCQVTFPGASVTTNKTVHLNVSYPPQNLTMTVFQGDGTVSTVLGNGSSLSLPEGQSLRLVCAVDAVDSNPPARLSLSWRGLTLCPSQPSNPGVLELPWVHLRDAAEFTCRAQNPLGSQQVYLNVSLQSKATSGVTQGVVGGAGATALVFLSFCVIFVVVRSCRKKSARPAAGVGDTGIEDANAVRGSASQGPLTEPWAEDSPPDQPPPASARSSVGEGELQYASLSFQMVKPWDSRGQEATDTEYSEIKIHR

[5] = system: Trypanosoma cruzi; experiment: Trypanosoma cruzi phosphomannomutase and mannose-1-phosphate guanylyltransferase assay; format: functional; details: 10 µM
[6] = target: T2, Arginase-2, mitochondrial (Homo sapiens) (UniProt P78540); experiment: in vitro enzyme assay to detect the production of urea directly proportional to the activity of Arginase II; format: functional; details: 33.3 µM; further: in the data most compounds retested in dose-response had high values
T2 sequence (whole entry): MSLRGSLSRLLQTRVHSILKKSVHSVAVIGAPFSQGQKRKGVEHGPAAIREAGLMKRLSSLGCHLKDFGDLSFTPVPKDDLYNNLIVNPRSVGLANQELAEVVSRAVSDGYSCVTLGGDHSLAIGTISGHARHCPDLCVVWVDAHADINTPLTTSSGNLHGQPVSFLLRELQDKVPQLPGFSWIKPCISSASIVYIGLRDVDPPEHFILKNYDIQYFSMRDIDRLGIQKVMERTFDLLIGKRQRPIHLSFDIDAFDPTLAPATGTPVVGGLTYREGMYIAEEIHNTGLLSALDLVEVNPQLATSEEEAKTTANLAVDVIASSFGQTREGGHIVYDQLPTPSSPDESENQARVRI

[7] = target: T3, Proteasome subunit beta (Trypanosoma cruzi) (UniProt O96673); experiment: Trypanosoma cruzi proteasome chymotrypsin-like activity (TcProtChymo) assay.; further: in the data most compounds retested in dose-response had high values; format: functional; details: 9.37 µM
T3 sequence (whole entry): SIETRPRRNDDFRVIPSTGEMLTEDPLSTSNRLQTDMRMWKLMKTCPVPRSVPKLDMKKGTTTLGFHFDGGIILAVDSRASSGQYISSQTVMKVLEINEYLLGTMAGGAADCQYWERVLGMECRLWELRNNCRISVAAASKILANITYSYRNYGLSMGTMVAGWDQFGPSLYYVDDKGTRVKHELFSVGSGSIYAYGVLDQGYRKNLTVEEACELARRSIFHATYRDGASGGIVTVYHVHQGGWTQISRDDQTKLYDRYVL

[8] = species on record: Homo sapiens; experiment: To identify inhibition of the IFN signalling (Jak-Stat) pathway via expression of an eGFP reporter gene under the control of an IFN-stimulated response element (ISRE) containing MxA promoter.; format: functional; details: 30 µM
[9] = target: T4, Tyrosyl-tRNA synthetase, putative (Trypanosoma cruzi (strain CL Brener)) (UniProt Q4DSP6); experiment: Trypanosoma cruzi tyrosyl tRNA synthetase (TcYRS) _High Tyrosine SOP; format: functional; details: 30 µM; further: in the data most compounds retested in dose-response had high values
T4 sequence (whole entry): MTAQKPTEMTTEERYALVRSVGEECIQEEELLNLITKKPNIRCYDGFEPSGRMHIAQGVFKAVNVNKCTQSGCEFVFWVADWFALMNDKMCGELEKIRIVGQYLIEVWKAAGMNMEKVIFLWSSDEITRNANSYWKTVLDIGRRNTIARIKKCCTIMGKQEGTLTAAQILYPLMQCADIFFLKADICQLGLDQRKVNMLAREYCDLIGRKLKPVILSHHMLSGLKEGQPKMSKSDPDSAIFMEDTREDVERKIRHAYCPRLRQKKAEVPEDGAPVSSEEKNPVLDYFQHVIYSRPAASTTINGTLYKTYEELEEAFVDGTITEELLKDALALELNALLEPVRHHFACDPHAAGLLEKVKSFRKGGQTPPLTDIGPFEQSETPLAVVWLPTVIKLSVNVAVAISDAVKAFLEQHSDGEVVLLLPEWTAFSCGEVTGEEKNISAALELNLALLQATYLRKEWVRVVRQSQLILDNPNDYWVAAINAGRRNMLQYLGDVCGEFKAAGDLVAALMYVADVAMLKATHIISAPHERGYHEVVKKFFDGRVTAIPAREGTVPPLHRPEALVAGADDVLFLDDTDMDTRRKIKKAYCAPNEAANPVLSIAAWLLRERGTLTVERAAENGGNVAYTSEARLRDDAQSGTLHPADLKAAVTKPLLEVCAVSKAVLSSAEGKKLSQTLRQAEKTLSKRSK

[10] = target: T4, Tyrosyl-tRNA synthetase, putative (Trypanosoma cruzi (strain CL Brener)); experiment: Trypanosoma cruzi tyrosyl tRNA synthetase (TcYRS) SOP; format: functional; details: 30 µM
[11] = target: Chromo domain-containing protein 1 (Saccharomyces cerevisiae (strain ATCC 204508 / S288c) (Baker's yeast)) (UniProt P32657); experiment: ScCHD-1 Enzyme Inhibition Assay; format: functional; details: 30 µM; further: in the data most compounds retested in dose-response had high values
Sequence of Chromo domain-containing protein 1 (Saccharomyces cerevisiae (strain ATCC 204508 / S288c) (Baker's yeast)) (P32657 whole entry, the tested form may be a part): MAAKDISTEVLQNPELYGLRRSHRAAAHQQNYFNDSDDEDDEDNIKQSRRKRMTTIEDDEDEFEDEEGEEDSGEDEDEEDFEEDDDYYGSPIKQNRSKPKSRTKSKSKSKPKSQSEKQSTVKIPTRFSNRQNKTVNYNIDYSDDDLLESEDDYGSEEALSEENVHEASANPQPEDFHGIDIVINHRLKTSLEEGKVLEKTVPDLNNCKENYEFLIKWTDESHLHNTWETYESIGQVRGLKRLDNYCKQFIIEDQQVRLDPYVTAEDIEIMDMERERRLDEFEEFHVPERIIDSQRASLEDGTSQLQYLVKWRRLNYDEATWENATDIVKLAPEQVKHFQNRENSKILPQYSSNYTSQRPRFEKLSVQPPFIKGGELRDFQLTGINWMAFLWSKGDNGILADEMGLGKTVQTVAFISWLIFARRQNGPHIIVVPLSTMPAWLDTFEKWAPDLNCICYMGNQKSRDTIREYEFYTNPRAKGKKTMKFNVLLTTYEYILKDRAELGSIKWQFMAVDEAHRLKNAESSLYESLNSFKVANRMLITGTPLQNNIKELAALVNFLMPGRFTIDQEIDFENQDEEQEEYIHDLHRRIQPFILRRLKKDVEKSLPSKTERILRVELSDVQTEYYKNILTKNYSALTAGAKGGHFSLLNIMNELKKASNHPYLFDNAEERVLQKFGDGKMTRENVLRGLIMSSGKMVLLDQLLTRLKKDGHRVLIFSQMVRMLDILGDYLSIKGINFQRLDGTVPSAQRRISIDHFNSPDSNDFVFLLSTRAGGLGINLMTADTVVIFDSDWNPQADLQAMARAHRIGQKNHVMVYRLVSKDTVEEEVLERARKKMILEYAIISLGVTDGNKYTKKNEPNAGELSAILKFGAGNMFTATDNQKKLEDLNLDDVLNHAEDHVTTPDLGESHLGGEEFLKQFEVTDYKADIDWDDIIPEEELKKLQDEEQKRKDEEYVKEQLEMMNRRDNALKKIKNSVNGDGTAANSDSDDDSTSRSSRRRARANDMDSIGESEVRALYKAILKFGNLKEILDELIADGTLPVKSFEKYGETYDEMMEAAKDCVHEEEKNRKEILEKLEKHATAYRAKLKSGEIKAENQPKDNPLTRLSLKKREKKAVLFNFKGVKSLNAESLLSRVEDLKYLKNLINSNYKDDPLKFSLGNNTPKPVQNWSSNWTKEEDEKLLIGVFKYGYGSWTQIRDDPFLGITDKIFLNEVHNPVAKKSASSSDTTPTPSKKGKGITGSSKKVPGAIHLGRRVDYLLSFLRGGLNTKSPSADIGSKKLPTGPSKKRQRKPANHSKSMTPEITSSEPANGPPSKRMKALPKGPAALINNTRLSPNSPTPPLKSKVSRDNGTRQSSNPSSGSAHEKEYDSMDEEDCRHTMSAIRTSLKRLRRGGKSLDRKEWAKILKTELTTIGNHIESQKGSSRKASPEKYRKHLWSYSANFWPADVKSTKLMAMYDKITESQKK

Sequence of Protein translocase subunit SecA (Escherichia coli (strain K12)) (P10408 whole entry): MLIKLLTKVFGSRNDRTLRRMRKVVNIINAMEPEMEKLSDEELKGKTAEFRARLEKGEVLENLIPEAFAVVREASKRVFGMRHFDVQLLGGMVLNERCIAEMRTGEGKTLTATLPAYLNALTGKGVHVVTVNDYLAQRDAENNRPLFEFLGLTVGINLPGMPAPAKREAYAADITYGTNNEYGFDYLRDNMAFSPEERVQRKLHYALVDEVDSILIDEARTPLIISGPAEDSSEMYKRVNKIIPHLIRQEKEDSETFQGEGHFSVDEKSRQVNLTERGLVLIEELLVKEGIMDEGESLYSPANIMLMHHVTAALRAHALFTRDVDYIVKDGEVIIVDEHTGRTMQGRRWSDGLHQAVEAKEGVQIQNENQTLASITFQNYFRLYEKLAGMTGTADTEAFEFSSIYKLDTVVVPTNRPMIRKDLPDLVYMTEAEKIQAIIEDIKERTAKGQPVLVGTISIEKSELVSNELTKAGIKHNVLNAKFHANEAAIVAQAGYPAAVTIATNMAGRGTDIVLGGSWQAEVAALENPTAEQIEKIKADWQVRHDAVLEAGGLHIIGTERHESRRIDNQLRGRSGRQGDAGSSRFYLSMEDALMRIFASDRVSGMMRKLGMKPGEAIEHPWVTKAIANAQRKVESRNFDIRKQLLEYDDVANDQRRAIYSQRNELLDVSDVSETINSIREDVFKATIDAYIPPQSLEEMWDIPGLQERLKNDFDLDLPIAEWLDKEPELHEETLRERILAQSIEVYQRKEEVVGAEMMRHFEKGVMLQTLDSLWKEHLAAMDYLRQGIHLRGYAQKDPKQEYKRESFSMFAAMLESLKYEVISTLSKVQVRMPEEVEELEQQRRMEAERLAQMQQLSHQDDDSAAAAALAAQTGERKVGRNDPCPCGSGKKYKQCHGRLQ

CS(=O)(=O)N1CCOCC2(CN(Cc3ccsc3)CCO2)C1 (stereo not drawn)
Percent Effect [1]: -4.51% | Percent Effect [2]: 5.48% | Percent Effect [3]: -1.43% | Percent Effect [4]: 5.15% | Percent Effect [5]: 7.14% | Percent Effect [6]: -4.39% | Percent Effect [7]: 8.82% | Percent Effect [8]: 10.5% | Percent Effect [9]: 5.21% | Percent Effect [10]: 6.17% | Percent Effect [11]: -0.73%

Cc1nc(COCc2cnc3n2CCN(C2CCC2)C3C)cs1 (stereo not drawn)
Percent Effect [1]: -2.77% | Percent Effect [2]: 5.33% | Percent Effect [3]: -2.96% | Percent Effect [4]: 12.2% | Percent Effect [5]: 5.21% | Percent Effect [6]: -57.2% | Percent Effect [7]: 10.8% | Percent Effect [8]: -7.58% | Percent Effect [9]: 3.12% | Percent Effect [10]: 7.5% | Percent Effect [11]: -6.66%

CCCn1[nH]cc/c1=N\C(=O)CN1CCCC1c1c(C)nn(C)c1C (stereo not drawn)
Percent Effect [1]: -4.29% | Percent Effect [2]: 2.7% | Percent Effect [3]: -27.7% | Percent Effect [4]: 15.7% | Percent Effect [5]: 7.45% | Percent Effect [6]: 6.81% | Percent Effect [7]: 3.78% | Percent Effect [8]: -0.266% | Percent Effect [9]: 3.45% | Percent Effect [10]: 13.6% | Percent Effect [11]: -10.6%

CC(C)(C)N1CCCN(C(=O)c2csc(S(N)(=O)=O)c2)CC1
Percent Effect [1]: -8.14% | Percent Effect [2]: 0% | Percent Effect [3]: 1.87% | Percent Effect [4]: -9.76% | Percent Effect [5]: -5.57% | Percent Effect [6]: -2.73% | Percent Effect [7]: -0.258% | Percent Effect [8]: -7.17% | Percent Effect [9]: -3.23% | Percent Effect [10]: -6.17% | Percent Effect [11]: -1.28%

Cn1cc(Cl)cc1C(=O)N1CCN(Cc2ccsc2)CC1
Percent Effect [1]: -0.357% | Percent Effect [2]: 5.26% | Percent Effect [3]: 5.58% | Percent Effect [4]: -5.04% | Percent Effect [5]: 4.13% | Percent Effect [6]: 0.766% | Percent Effect [7]: -1.67% | Percent Effect [8]: -2.56% | Percent Effect [9]: 2.45% | Percent Effect [10]: 4.88% | Percent Effect [11]: -0.287%

O=C(NCCc1ccncc1)C1CCN(Cc2ccco2)CC1
Percent Effect [1]: -7.38% | Percent Effect [2]: -2.67% | Percent Effect [3]: -2.38% | Percent Effect [4]: -3.22% | Percent Effect [5]: -6.52% | Percent Effect [6]: -2.6% | Percent Effect [7]: 12.7% | Percent Effect [8]: 25.9% | Percent Effect [9]: -1.64% | Percent Effect [10]: 1.24% | Percent Effect [11]: -7.8%

Cn1cc(CN2CCCn3cnc(COCC4CC4)c3C2)cn1
Percent Effect [1]: -4.51% | Percent Effect [2]: 8% | Percent Effect [3]: -1.37% | Percent Effect [4]: 1.51% | Percent Effect [5]: 6.95% | Percent Effect [6]: -55.7% | Percent Effect [7]: 7.69% | Percent Effect [8]: -4.29% | Percent Effect [9]: 4.17% | Percent Effect [10]: 15% | Percent Effect [11]: -7.64%

Cc1ccoc1C(=O)NC1CCN(Cc2csc3c(F)cccc23)CC1
Percent Effect [1]: -4.82% | Percent Effect [2]: -1.27% | Percent Effect [3]: -4.47% | Percent Effect [4]: -1.87% | Percent Effect [5]: -0.308% | Percent Effect [6]: -3.66% | Percent Effect [7]: 9.61% | Percent Effect [8]: 17.2% | Percent Effect [9]: 6.25% | Percent Effect [10]: 10.1% | Percent Effect [11]: -13.8%
